HCMV inh: blocks human cytomegalovirus replication | HFF cells, HCMV-luciferase reporter, 72 h; hits give low values | activity change, negative = inhibition, % at 57.5 µM | 410,000 compounds, 4.5% hits | AID 1259415; in the data active = activity change below about -60%; inconclusive = no clear call, values can overlap the other calls; inactive = above about -39%; also: % is scaled to controls: 0 for no effect and ±100 for the full control effect
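Luciferase read-out from HCMV-luciferase-infected HFFs (MOI 1 PFU/cell) 72 h post infection at 37C; compounds added after 16 h cell attachment; activity normalized between buffer-only basal and Salinomycin (10uM) inhibitor controls.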
Shiga toxin inh: inhibitors of Shiga toxin in Vero cells; Vero cells, Shiga toxin protein synthesis inhibition reporter; inhibition, % at 38.7 µM; 290,000 compounds, 9.2% hits; AID 2315; in the data active = inhibition mostly above about 28%, no sharp cut-off; inactive = mostly below about 43%; also: 0% is about no effect
Cycloheximide cs: counter-screen hit for Shiga toxin inhibitors, cycloheximide | cell reporter, cycloheximide protein synthesis inhibition counterscreen | max response, % | 300,000 compounds, 12% hits; in the data active = max response mostly above about 13%, no sharp cut-off; inactive = mostly below about 14%; also: read at 38.3 µM for the half of the compounds with a filed dose; 0% is about no effect
Pf growth 48h: inhibits P. falciparum growth in the first generation, 48 h; P. falciparum luciferase growth in erythrocytes, 48 h; Potency, µM (series often up to 28.7 µM), for inactives: at the top dose activity change, negative = inhibition, most hits filed as inhibitors; 310,000 compounds, 5.9% hits; AID 504832; also: potency is read from the fitted curve at half-maximal effect; % is scaled to controls: 0 for no effect and ±100 for the full control effect
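A one-generation exposure of luciferase-tagged malaria parasites in RPMI 1640/Albumax erythrocyte culture, 37 C and 5% CO2. Inhibition is inferred from decreased luminescence after adding detection reagent.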
Pf growth 96h: inhibits malaria parasite growth, 96 h. P. falciparum luciferase reporter growth, 96 h. Potency, µM (titrated, usually from 28.7 µM), without a hit: at the highest dose activity change, negative = inhibition, usual class: inhibitors. 320,000 compounds, 6.9% hits. AID 504834; also: potency is read from the fitted curve at half-maximal effect; % is scaled to controls: 0 for no effect and ±100 for the full control effect
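Erythrocytes infected with luciferase-expressing P. falciparum were dispensed at 2% hematocrit and 0.05% parasitemia (final), then incubated with compounds 96 hours at 37 C in 5% CO2. Luminescence after detection reagent addition reported growth.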
HCV inh: HCV inhibition; Huh7.5.1 HCVcc-Cre infection, luciferase reporter, 44 h; Potency, µM (titrated, usually from 41.8 µM), without a hit: at the highest dose activity change, negative = inhibition, most hits filed as inhibitors; 340,000 compounds, 3.4% hits; also: potency is read from the fitted curve at half-maximal effect; % is scaled to controls: 0 for no effect and ±100 for the full control effect
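Whole-lifecycle infectious HCVcc-Cre system; cells 1,000/well, compound then virus (~0.5 moi) added 4 h after plating, 44 h culture. Luciferase read 15 sec following 15 min substrate incubation, room temp.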
Numbers without * were called inactive; [ ] = another dose, or the depositor's remark. Only some compounds are listed: those with a hit (about 21% of all), similar ones and a draw of the others. Unless noted, calls follow the shape of the dose curve; as a rule, active = well fitted inhibition curve with a large enough effect; inconclusive = small, poorly fitted or top-dose-only effect, or another doubt; inactive = no such curve, though single readings can be large or run the other way.

Screening CCn1ccc(C(=O)Nc2cccc(Cl)c2)n1 returned HCMV inh 21, Shiga toxin inh 106*, Cycloheximide cs 36*, Pf growth 48h 494%, Pf growth 96h inconclusive and HCV inh 2%.
`Cc1ccc(OC(C)C(=O)NCC2(N3CCOCC3)CCCCC2)cc1C` (stereo not given) gave HCMV inh 105.
`CCOC(=O)N1CCN(C(=O)CN(c2ccc(C)cc2)S(=O)(=O)c2c(C)noc2C)CC1` gave HCMV inh -12, Shiga toxin inh -2, Cycloheximide cs 1, Pf growth 48h -10%, Pf growth 96h inconclusive and HCV inh inconclusive.
CCN(CC)CCn1c(NCc2ccc(OC)cc2)nc2ccccc21 was read as HCMV inh -100*, Shiga toxin inh -3, Cycloheximide cs -1, Pf growth 48h -23%, Pf growth 96h 21% and HCV inh inconclusive.
O=C1C=CC(=O)c2c(O)cccc21 was read as Shiga toxin inh -4 and Cycloheximide cs -4.
For Cc1nc2ccc(Cl)cc2nc(C)/c1=N\O the results were HCMV inh 43, Shiga toxin inh 50, Cycloheximide cs 28*, Pf growth 48h 36%, Pf growth 96h 178% and HCV inh 11%.
`CN(c1ccccc1)S(=O)(=O)c1ccc(Cl)c(C(=O)Nc2ccncc2)c1` gave HCMV inh -26, Pf growth 48h -27%, Pf growth 96h inconclusive and HCV inh inconclusive.
For CCCc1cc(=O)n2[nH]c(-c3ccc(Br)cc3)cc2n1 the results were HCMV inh 127, Shiga toxin inh 14*, Cycloheximide cs 38*, Pf growth 48h 49%, Pf growth 96h inconclusive and HCV inh 8%.
CCN(CC)c1ccc(C(=C2C=CC(=[N+](CC)CC)C=C2)c2ccccc2)cc1 was read as HCMV inh -100*, Shiga toxin inh -25, Cycloheximide cs -20 and HCV inh inconclusive.
Cc1ccc(C2c3[nH]c4ccccc4c3CCN2C(=O)c2ccc(N(C)C)cc2)cc1 (stereo not given) was read as HCMV inh 64.
`O=C(CN1C(=O)c2cccnc2Oc2ccc(Cl)cc21)NCCC1=CCCCC1` gave HCMV inh 8, Shiga toxin inh 14, Cycloheximide cs 8, Pf growth 48h inconclusive, Pf growth 96h 3% and HCV inh 0%.
`COc1cc2c(cc1NC(=O)COc1ccc(Cl)cc1Br)oc1ccccc12` gave HCMV inh -7.
For CCCCNCC(O)(c1ccc(Cl)cc1)c1ccc(Cl)cc1 the results were HCMV inh -25, Shiga toxin inh 29, Cycloheximide cs 29, Pf growth 48h 13µM*, Pf growth 96h 2.3µM* and HCV inh -26%.
Screening O=C(Nc1ccccc1)N(Cc1ccc(Cl)cc1)CC(O)C(F)(F)F (stereo not given) returned HCMV inh 29, Shiga toxin inh 9, Cycloheximide cs 0, Pf growth 48h 15µM*, Pf growth 96h 6% and HCV inh 22%.
`CCN(CC)c1ccc(C(=C2C=CC(=[N+](CC)Cc3cccc(S(=O)(=O)[O-])c3)C=C2)c2ccc(N(CC)Cc3cccc(S(=O)(=O)O)c3)cc2)cc1` gave Shiga toxin inh -12 and Cycloheximide cs -4.
`O=C(CCCn1c(=O)c2ccccc2n(Cc2cccc(F)c2)c1=O)NC1CCN(Cc2ccccc2)CC1` gave HCMV inh -31, Shiga toxin inh 12, Cycloheximide cs 3, Pf growth 48h 6.6µM* and Pf growth 96h inconclusive.
Cc1ccc(NC(=O)CN2C(=O)COc3ccc(S(=O)(=O)NC4CCCC4)cc32)cc1N(C)C was read as HCMV inh -5.
`C=CCN(CC=C)C(=S)NCCc1ccc(OC)c(OC)c1` gave HCMV inh -29, Shiga toxin inh 4, Cycloheximide cs 5, Pf growth 48h 13µM*, Pf growth 96h inconclusive and HCV inh inconclusive.
Screening COc1cccc(/C=C/C(=O)OCC(=O)Nc2ccc(S(=O)(=O)N3CCCC3)cc2)c1 returned HCMV inh 23, Shiga toxin inh -10, Cycloheximide cs 3, Pf growth 48h 21%, Pf growth 96h 10% and HCV inh 15%.
CCc1nnc(NC(=O)CSc2nc3cc(OC)ccc3cc2C)s1 was read as HCMV inh -16, Shiga toxin inh -4, Cycloheximide cs -6, Pf growth 48h 11%, Pf growth 96h 21% and HCV inh inconclusive.
Screening O=C(N/N=C/c1ccc(OC(=O)c2ccccc2Cl)cc1)c1cc(O)cc(O)c1 returned HCMV inh 9, Shiga toxin inh 28, Cycloheximide cs 11, Pf growth 48h 74%, Pf growth 96h inconclusive and HCV inh 3%.
Screening COC(=O)c1ccc2nc(NC(=O)CCS(=O)(=O)c3ccccc3)sc2c1 returned Shiga toxin inh -1, Cycloheximide cs -1, Pf growth 48h 2%, Pf growth 96h 4% and HCV inh -8%.
O=C(C[C@H]1C/C=C\C[C@H](Cc2ccc(F)cc2)C(=O)O[C@@H](c2ccccc2)CNC1=O)NCCO was read as HCMV inh 15 and HCV inh 19%.
Screening Cc1cc(OC(C)C(N)=O)nc(-c2ccccc2)n1 (stereo not given) returned HCMV inh 5, Shiga toxin inh 13, Cycloheximide cs 5, Pf growth 48h 15µM*, Pf growth 96h 10% and HCV inh -2%.
For CCOC(=O)/C(C#N)=C(/C)c1ccc(OC)cc1 the results were HCMV inh 14, Shiga toxin inh -2, Cycloheximide cs 6, Pf growth 48h -4%, Pf growth 96h 15% and HCV inh 32µM*.
Screening CC(Oc1ccc(C(=O)c2ccc(F)cc2)cc1)C(=O)N1CCOCC1 (stereo not given) returned HCMV inh -3, Pf growth 48h -16%, Pf growth 96h 9% and HCV inh 6%.
Screening O=S(=O)(O)c1cccc(N=Nc2c(O)ccc3ccccc23)c1 returned HCMV inh -18, Shiga toxin inh -6, Cycloheximide cs -2, Pf growth 48h inconclusive, Pf growth 96h 10µM* and HCV inh 4%.
O=c1cc(N2CCCC2)c2ccccc2o1 was read as HCMV inh -1, Shiga toxin inh 19, Cycloheximide cs 1, Pf growth 48h 60%, Pf growth 96h -14% and HCV inh 11µM*.
`CC1CC(C)CN(S(=O)(=O)c2ccc(C(=O)Nc3nnc(-c4cccs4)o3)cc2)C1` (stereo not given) gave HCMV inh -70*, Shiga toxin inh -15, Cycloheximide cs -4, Pf growth 48h inconclusive, Pf growth 96h 1% and HCV inh inconclusive.
Screening O=C(COc1ccc(Cl)cc1Cl)NNC(=S)NCc1ccco1 returned HCMV inh -36, Shiga toxin inh 22, Cycloheximide cs 17*, Pf growth 48h 28%, Pf growth 96h 0% and HCV inh 24%.
`CCCCN(C(=O)CCC(=O)O)C1CC(=O)N(c2ccc(OCCC)cc2)C1=O` (stereo not given) gave HCMV inh 35, Shiga toxin inh -4, Cycloheximide cs -1, Pf growth 48h 0%, Pf growth 96h 8% and HCV inh 4%.

Bioassay records from PubChem BioAssay.
